Data: publication PMC7862700, “An all-to-all approach to the identification of sequence-specific readers for epigenetic DNA modifications on cytosine”

Key:
Assay in all cases: DAPPL (digital affinity profiling via proximity ligation, sequencing); 10 mM Tris-HCl pH 7.5, 50 mM NaCl, 1 mM DTT, 4% glycerol, room temperature, 30 min; GST-TFs on glutathione beads, 16-mer random dsDNA library, 0.1% formaldehyde crosslink after washing; high values mean tight binding
Conditions in all cases: protein: recombinant; tags: N-terminal GST; dsDNA, one strand shown
FLI1 = target: T1, FLI1 (Homo sapiens, UniProt Q01543 1-452)
T1 sequence: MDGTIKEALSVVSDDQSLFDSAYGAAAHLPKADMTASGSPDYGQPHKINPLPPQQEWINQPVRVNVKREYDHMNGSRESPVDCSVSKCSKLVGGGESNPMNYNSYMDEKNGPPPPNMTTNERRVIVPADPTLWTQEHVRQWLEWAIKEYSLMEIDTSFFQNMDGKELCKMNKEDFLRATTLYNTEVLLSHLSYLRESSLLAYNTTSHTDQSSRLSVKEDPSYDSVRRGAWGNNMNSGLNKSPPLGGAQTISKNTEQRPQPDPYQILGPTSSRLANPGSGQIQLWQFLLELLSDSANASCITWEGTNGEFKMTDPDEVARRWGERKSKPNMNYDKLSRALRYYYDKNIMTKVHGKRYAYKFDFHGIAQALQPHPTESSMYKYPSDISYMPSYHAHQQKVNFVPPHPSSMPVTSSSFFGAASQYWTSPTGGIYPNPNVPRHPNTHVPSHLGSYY
Procedure, shortened: (§1)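 Sequencing on an Illumina NextSeq500 followed washing, crosslinking with 0.1% formaldehyde, proximity ligation (BsaI/T4 ligase, 1 h, 37 °C) and PCR amplification of pools that had been incubated for 30 min at room temperature with 200 nmole of a random double-stranded 16-mer DNA library in Tris/NaCl/DTT/glycerol buffer. Each pool held DNA-barcoded human transcription factors, expressed in yeast as GST fusions and captured on glutathione beads, plus a tag-only sample. Binding signal is a hexamer's read frequency for a factor divided by its frequency in the tag-only sample.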

ELK1 = target: T2, ELK1 (Homo sapiens, UniProt P19419 1-428)
T2 sequence: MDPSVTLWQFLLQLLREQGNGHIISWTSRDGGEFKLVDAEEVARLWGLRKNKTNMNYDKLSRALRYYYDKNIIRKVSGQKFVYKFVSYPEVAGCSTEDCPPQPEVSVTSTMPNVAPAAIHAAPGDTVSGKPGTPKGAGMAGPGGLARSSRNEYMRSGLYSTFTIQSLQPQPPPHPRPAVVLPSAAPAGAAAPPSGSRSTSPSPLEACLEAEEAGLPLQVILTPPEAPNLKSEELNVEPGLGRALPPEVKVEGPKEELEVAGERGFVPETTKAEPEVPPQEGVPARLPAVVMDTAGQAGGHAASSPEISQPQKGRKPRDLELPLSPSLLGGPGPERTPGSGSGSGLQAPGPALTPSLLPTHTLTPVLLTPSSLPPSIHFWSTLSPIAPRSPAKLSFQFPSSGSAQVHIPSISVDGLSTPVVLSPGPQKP
Procedure, shortened: as §1

GABPA = target: T3, GABPA (Homo sapiens, UniProt Q06546 1-454)
T3 sequence: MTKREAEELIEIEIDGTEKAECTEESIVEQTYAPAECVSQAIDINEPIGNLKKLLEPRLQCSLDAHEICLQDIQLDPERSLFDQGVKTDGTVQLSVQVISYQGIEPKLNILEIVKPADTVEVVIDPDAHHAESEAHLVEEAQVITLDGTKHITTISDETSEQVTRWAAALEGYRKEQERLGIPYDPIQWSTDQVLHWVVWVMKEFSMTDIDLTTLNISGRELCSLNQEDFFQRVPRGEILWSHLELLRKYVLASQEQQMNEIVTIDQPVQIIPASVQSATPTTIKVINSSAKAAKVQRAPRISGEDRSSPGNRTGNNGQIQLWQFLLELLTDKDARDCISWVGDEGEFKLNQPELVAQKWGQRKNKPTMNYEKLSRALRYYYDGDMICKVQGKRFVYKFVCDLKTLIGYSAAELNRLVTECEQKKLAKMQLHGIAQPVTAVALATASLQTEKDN
Procedure, shortened: as §1

ERG = target: T4, ERG (Homo sapiens, UniProt P11308 1-479)
T4 sequence: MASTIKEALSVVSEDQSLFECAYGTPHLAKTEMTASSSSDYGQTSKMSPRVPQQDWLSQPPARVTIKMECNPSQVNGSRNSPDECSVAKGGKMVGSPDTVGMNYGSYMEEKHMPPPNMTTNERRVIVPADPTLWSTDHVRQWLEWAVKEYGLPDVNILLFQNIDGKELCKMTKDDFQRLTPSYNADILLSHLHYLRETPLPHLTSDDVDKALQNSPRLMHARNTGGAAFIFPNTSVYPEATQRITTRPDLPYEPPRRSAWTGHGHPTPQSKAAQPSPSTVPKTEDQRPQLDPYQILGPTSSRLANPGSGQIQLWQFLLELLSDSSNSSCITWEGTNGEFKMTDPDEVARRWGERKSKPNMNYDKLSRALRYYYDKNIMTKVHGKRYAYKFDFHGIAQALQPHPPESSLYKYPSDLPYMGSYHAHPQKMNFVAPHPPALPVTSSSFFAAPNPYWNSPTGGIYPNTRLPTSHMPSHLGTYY
Procedure, shortened: as §1

ELF1 = ELF1 (Homo sapiens, UniProt P32519 1-619)
ELF1, sequence (P32519 whole entry): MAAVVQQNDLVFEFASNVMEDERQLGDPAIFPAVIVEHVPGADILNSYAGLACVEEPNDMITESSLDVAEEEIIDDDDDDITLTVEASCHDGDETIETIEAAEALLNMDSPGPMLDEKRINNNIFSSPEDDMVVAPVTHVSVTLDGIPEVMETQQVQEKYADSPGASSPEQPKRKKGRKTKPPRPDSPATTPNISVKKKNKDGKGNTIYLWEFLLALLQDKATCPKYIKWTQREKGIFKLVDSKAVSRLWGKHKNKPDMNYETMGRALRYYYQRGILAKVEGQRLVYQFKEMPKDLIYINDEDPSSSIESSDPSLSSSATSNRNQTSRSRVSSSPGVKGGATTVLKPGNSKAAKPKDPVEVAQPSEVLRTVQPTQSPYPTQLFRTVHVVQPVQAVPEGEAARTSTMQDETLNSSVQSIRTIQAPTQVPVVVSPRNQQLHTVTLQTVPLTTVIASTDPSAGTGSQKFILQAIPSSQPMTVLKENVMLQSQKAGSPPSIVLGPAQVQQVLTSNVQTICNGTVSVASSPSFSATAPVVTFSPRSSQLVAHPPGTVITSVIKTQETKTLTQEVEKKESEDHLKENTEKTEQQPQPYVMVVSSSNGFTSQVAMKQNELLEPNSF
Procedure, shortened: as §1

EHF = target: T5, EHF (Homo sapiens, UniProt Q9NZC4 1-300)
T5 sequence: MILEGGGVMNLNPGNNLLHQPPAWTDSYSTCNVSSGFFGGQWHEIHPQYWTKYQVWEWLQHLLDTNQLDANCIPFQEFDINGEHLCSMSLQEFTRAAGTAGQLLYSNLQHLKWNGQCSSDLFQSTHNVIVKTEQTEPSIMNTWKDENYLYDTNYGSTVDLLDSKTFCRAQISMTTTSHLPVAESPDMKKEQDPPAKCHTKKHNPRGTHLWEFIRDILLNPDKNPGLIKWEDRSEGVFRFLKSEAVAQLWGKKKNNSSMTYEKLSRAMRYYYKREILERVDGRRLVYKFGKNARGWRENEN
Procedure, shortened: as §1

SPI1 = SPI1 (Homo sapiens, UniProt P17947 1-270)
Procedure, shortened: as §1

SPIB = SPIB (Homo sapiens, UniProt Q01892 1-262)
SPIB, sequence (Q01892 whole entry): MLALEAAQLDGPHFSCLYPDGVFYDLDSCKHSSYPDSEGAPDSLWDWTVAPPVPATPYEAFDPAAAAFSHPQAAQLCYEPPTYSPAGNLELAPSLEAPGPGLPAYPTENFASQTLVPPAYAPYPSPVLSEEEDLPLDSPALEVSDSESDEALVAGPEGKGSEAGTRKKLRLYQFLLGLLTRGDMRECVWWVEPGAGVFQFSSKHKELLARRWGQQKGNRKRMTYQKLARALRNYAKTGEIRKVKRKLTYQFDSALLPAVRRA
Procedure, shortened: as §1

ELK3 = target: T6, ELK3 (Homo sapiens, UniProt P41970 1-407)
T6 sequence: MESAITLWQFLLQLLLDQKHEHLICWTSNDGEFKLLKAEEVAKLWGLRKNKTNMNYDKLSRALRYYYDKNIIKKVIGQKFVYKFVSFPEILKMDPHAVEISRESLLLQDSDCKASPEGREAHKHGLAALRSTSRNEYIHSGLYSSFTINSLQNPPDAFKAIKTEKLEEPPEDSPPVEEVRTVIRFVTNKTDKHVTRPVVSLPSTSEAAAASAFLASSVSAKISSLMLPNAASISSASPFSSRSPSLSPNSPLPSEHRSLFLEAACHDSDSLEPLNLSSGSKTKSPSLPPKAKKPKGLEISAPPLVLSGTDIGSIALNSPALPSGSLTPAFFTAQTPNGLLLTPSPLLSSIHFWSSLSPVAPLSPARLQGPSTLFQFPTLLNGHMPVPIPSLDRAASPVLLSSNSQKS
Procedure, shortened: as §1

Row | Sequence | binding signal (FLI1) | binding signal (ELK1) | binding signal (GABPA) | binding signal (ERG) | binding signal (ELF1) | binding signal (EHF) | binding signal (SPI1) | binding signal (SPIB) | binding signal (ELK3)
1 | CGATTC | 1.31 fold enrichment (6-mer frequency, TF over GST control) | 1.21 fold enrichment (6-mer frequency, TF over GST control) | 1.23 fold enrichment (6-mer frequency, TF over GST control) | 1.12 fold enrichment (6-mer frequency, TF over GST control) | 1.24 fold enrichment (6-mer frequency, TF over GST control) | 1.17 fold enrichment (6-mer frequency, TF over GST control) | 1.2 fold enrichment (6-mer frequency, TF over GST control) | 1.24 fold enrichment (6-mer frequency, TF over GST control) | 1.15 fold enrichment (6-mer frequency, TF over GST control)
2 | GCGACT | 1.15 fold enrichment (6-mer frequency, TF over GST control) | 1.26 fold enrichment (6-mer frequency, TF over GST control) | 1.13 fold enrichment (6-mer frequency, TF over GST control) | 1.24 fold enrichment (6-mer frequency, TF over GST control) | 1.22 fold enrichment (6-mer frequency, TF over GST control) | 1.21 fold enrichment (6-mer frequency, TF over GST control) | 1.2 fold enrichment (6-mer frequency, TF over GST control) | 1.33 fold enrichment (6-mer frequency, TF over GST control) | 1.25 fold enrichment (6-mer frequency, TF over GST control)
3 | TTCTCG | 1.51 fold enrichment (6-mer frequency, TF over GST control) | 1.43 fold enrichment (6-mer frequency, TF over GST control) | 1.55 fold enrichment (6-mer frequency, TF over GST control) | 1.38 fold enrichment (6-mer frequency, TF over GST control) | 1.36 fold enrichment (6-mer frequency, TF over GST control) | 1.34 fold enrichment (6-mer frequency, TF over GST control) | 1.42 fold enrichment (6-mer frequency, TF over GST control) | 1.46 fold enrichment (6-mer frequency, TF over GST control) | 1.44 fold enrichment (6-mer frequency, TF over GST control)
4 | CCGCCT | 1.68 fold enrichment (6-mer frequency, TF over GST control) | 1.55 fold enrichment (6-mer frequency, TF over GST control) | 1.55 fold enrichment (6-mer frequency, TF over GST control) | 1.55 fold enrichment (6-mer frequency, TF over GST control) | 1.66 fold enrichment (6-mer frequency, TF over GST control) | 1.67 fold enrichment (6-mer frequency, TF over GST control) | 1.5 fold enrichment (6-mer frequency, TF over GST control) | 1.63 fold enrichment (6-mer frequency, TF over GST control) | 1.82 fold enrichment (6-mer frequency, TF over GST control)
5 | CCGCAT | 1.61 fold enrichment (6-mer frequency, TF over GST control) | 1.59 fold enrichment (6-mer frequency, TF over GST control) | 1.54 fold enrichment (6-mer frequency, TF over GST control) | 1.52 fold enrichment (6-mer frequency, TF over GST control) | 1.58 fold enrichment (6-mer frequency, TF over GST control) | 1.61 fold enrichment (6-mer frequency, TF over GST control) | 1.99 fold enrichment (6-mer frequency, TF over GST control) | 1.55 fold enrichment (6-mer frequency, TF over GST control) | 1.6 fold enrichment (6-mer frequency, TF over GST control)
6 | TTGTGG | 1.52 fold enrichment (6-mer frequency, TF over GST control) | 1.36 fold enrichment (6-mer frequency, TF over GST control) | 1.41 fold enrichment (6-mer frequency, TF over GST control) | 1.26 fold enrichment (6-mer frequency, TF over GST control) | 1.34 fold enrichment (6-mer frequency, TF over GST control) | 1.3 fold enrichment (6-mer frequency, TF over GST control) | 1.46 fold enrichment (6-mer frequency, TF over GST control) | 1.29 fold enrichment (6-mer frequency, TF over GST control) | 1.43 fold enrichment (6-mer frequency, TF over GST control)
7 | TCGACC | 1.28 fold enrichment (6-mer frequency, TF over GST control) | 1.32 fold enrichment (6-mer frequency, TF over GST control) | 1.4 fold enrichment (6-mer frequency, TF over GST control) | 1.27 fold enrichment (6-mer frequency, TF over GST control) | 1.29 fold enrichment (6-mer frequency, TF over GST control) | 1.23 fold enrichment (6-mer frequency, TF over GST control) | 1.29 fold enrichment (6-mer frequency, TF over GST control) | 1.28 fold enrichment (6-mer frequency, TF over GST control) | 1.35 fold enrichment (6-mer frequency, TF over GST control)
